# Experimental data from article PMC7862700, “An all-to-all approach to the identification of sequence-specific readers for epigenetic DNA modifications on cytosine”.
# Experiments:
# Experiment in all cases: DAPPL (digital affinity profiling via proximity ligation, sequencing); 10 mM Tris-HCl pH 7.5, 50 mM NaCl, 1 mM DTT, 4% glycerol, room temperature, 30 min; GST-TFs on glutathione beads, 16-mer random dsDNA library, 0.1% formaldehyde crosslink after washing; high values mean tight binding
# FLI1 = biological target: T1, FLI1 (Homo sapiens, UniProt Q01543 1-452); details: protein: recombinant; tags: N-terminal GST; dsDNA, one strand shown
# T1 sequence: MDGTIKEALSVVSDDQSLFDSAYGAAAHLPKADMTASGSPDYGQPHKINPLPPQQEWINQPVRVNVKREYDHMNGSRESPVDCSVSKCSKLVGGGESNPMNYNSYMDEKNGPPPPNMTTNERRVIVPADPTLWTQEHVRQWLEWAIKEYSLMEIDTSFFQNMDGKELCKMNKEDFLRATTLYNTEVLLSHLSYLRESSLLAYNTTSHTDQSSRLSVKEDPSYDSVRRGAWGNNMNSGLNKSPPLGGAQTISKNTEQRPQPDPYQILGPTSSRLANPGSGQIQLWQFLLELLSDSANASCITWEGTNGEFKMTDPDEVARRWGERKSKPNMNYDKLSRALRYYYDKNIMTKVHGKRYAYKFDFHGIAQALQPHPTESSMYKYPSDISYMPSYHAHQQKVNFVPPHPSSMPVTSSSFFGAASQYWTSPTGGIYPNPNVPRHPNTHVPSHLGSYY
# In short: (§1)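 Binding signal is given per hexamer as its read frequency for a factor divided by its frequency in the tag-only sample. GST-fused human transcription factors were expressed in yeast, captured on glutathione beads, barcoded with DNA and pooled with that sample, then incubated with 200 nmole of a 16-mer random double-stranded DNA library in Tris/NaCl/DTT/glycerol buffer for 30 min at room temperature. The pools were then washed, crosslinked, proximity-ligated, amplified by PCR and sequenced on an Illumina NextSeq500.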
# ELK1 = biological target: T2, ELK1 (Homo sapiens, UniProt P19419 1-428); details: protein: recombinant; tags: N-terminal GST; dsDNA, one strand shown
# T2 sequence: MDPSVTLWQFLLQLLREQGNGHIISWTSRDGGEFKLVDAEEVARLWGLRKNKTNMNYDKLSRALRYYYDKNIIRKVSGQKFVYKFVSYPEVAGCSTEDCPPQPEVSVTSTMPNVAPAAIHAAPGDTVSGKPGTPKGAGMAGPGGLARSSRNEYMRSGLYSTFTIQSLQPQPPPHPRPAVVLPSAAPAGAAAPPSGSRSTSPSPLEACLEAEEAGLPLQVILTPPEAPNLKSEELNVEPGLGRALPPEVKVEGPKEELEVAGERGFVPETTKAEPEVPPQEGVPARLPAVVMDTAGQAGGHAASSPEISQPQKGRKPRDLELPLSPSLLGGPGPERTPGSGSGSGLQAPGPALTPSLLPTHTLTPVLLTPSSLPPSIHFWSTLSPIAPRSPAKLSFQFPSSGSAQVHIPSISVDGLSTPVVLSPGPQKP
# In short: as §1
# GABPA = biological target: T3, GABPA (Homo sapiens, UniProt Q06546 1-454); details: protein: recombinant; tags: N-terminal GST; dsDNA, one strand shown
# T3 sequence: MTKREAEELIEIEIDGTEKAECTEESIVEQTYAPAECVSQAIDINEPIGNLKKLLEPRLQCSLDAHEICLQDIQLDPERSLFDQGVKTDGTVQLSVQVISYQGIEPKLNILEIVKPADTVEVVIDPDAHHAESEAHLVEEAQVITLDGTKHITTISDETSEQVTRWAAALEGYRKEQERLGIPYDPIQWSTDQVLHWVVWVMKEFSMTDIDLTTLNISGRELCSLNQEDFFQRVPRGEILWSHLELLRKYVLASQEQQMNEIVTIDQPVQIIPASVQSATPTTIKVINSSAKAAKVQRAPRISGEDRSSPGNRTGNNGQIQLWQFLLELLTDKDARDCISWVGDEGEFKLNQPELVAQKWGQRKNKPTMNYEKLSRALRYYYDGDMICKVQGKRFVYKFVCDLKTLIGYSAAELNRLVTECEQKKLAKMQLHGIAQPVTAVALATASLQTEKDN
# In short: as §1
# ERG = biological target: T4, ERG (Homo sapiens, UniProt P11308 1-479); details: protein: recombinant; tags: N-terminal GST; dsDNA, one strand shown
# T4 sequence: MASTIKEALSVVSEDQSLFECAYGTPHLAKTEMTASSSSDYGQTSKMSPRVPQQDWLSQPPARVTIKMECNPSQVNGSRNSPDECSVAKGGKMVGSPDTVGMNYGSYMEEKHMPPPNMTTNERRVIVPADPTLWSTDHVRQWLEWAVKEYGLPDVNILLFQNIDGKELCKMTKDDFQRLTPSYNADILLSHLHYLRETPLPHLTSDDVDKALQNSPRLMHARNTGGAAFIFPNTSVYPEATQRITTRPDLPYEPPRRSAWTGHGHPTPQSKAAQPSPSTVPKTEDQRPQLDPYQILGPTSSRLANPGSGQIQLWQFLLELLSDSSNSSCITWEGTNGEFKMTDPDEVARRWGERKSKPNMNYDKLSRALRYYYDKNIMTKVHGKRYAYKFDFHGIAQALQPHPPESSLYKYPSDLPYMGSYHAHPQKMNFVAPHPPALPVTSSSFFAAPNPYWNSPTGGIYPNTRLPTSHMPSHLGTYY
# In short: as §1
# ELF1 = ELF1 (Homo sapiens, UniProt P32519 1-619); details: protein: recombinant; tags: N-terminal GST; dsDNA, one strand shown
# Sequence of ELF1 (P32519 whole entry): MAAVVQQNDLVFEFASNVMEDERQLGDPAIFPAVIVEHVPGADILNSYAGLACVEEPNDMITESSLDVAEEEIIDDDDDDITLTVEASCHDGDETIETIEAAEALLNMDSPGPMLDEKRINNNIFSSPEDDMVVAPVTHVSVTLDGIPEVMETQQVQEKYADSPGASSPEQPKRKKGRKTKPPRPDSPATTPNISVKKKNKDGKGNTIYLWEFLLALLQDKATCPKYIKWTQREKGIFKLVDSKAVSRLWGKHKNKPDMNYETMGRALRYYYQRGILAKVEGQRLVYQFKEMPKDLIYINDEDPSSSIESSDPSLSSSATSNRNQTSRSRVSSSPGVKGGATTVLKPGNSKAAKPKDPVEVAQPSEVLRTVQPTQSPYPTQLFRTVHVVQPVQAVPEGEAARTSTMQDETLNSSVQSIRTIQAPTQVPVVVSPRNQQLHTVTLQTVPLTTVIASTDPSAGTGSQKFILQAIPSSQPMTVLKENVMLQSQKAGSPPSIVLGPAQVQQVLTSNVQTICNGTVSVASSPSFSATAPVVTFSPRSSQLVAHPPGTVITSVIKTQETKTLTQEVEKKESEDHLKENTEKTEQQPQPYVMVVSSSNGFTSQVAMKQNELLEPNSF
# In short: as §1
# EHF = biological target: T5, EHF (Homo sapiens, UniProt Q9NZC4 1-300); details: protein: recombinant; tags: N-terminal GST; dsDNA, one strand shown
# T5 sequence: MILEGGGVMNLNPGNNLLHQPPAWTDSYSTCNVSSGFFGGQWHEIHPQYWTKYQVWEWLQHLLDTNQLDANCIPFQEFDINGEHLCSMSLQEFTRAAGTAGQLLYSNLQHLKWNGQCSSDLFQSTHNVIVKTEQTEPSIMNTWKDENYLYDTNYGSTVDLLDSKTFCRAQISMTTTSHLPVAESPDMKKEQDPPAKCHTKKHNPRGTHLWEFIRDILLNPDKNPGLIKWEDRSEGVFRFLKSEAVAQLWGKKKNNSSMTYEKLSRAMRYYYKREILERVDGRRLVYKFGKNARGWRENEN
# In short: as §1
# SPI1 = SPI1 (Homo sapiens, UniProt P17947 1-270); details: protein: recombinant; tags: N-terminal GST; dsDNA, one strand shown
# In short: as §1
# SPIB = SPIB (Homo sapiens, UniProt Q01892 1-262); details: protein: recombinant; tags: N-terminal GST; dsDNA, one strand shown
# Sequence of SPIB (Q01892 whole entry): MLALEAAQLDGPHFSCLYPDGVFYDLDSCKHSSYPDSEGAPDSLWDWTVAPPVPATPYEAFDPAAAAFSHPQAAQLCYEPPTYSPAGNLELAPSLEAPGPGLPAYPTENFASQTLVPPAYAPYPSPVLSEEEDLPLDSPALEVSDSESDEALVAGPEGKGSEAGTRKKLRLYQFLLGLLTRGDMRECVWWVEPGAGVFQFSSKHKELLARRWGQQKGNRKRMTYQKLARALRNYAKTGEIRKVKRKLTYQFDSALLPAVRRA
# In short: as §1
# ELK3 = biological target: T6, ELK3 (Homo sapiens, UniProt P41970 1-407); details: protein: recombinant; tags: N-terminal GST; dsDNA, one strand shown
# T6 sequence: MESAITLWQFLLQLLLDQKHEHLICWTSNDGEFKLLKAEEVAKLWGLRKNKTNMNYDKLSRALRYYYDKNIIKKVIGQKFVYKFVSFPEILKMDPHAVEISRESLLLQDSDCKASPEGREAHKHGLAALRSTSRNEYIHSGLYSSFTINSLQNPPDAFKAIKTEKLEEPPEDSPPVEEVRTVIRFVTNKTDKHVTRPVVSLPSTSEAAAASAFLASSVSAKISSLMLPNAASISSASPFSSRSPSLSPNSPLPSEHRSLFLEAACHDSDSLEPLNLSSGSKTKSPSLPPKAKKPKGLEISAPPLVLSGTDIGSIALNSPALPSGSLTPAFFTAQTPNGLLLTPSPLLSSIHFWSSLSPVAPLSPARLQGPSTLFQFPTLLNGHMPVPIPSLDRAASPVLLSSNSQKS
# In short: as §1
# FEV = biological target: T7, FEV (Homo sapiens, UniProt Q99581 1-238); details: protein: recombinant; tags: N-terminal GST; dsDNA, one strand shown
# T7 sequence: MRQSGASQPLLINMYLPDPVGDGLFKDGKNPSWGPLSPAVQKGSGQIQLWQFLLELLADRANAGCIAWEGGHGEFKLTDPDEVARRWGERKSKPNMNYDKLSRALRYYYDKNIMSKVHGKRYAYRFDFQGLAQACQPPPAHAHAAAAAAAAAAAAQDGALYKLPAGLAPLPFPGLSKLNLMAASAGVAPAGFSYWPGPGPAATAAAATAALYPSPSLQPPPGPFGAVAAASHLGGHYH
# In short: as §1
# ETV5 = ETV5 (Homo sapiens, UniProt P41161 1-510); details: protein: recombinant; tags: N-terminal GST; dsDNA, one strand shown
# Sequence of ETV5 (P41161 whole entry): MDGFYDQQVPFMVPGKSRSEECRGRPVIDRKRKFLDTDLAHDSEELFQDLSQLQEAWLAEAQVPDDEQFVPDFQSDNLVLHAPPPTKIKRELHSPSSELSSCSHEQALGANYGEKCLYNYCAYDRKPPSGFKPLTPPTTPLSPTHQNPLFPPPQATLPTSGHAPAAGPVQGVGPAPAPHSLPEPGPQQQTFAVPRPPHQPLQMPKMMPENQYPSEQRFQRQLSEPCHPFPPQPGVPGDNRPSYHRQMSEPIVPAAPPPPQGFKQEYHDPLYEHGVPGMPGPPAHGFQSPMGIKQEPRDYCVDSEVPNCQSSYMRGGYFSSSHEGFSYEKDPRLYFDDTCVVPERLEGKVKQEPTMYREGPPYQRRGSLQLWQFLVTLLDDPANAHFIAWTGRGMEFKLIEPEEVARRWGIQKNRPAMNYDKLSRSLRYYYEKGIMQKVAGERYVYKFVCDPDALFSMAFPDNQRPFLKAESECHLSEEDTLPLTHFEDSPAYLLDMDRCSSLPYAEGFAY
# In short: as §1
# HSF1 = HSF1 (Homo sapiens, UniProt Q00613 1-529); details: protein: recombinant; tags: N-terminal GST; chain copies: 3; dsDNA, one strand shown
# Sequence of HSF1 (Q00613 whole entry): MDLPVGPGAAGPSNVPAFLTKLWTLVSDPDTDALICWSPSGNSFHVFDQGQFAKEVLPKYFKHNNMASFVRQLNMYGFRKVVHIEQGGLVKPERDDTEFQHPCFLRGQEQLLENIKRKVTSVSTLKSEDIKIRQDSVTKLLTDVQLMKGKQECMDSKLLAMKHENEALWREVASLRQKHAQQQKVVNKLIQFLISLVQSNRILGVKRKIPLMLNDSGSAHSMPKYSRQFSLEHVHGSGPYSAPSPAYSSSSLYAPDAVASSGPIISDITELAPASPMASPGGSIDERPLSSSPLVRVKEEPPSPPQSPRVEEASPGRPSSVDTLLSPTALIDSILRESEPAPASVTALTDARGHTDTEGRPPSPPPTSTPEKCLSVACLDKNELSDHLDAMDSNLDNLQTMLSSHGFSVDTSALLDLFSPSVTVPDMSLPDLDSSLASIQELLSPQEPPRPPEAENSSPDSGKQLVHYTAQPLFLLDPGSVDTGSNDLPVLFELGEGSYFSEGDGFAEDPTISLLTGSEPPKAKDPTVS
# In short: as §1
# SPIC = biological target: T8, SPIC (Homo sapiens, UniProt Q8N5J4 1-248); details: protein: recombinant; tags: N-terminal GST; dsDNA, one strand shown
# T8 sequence: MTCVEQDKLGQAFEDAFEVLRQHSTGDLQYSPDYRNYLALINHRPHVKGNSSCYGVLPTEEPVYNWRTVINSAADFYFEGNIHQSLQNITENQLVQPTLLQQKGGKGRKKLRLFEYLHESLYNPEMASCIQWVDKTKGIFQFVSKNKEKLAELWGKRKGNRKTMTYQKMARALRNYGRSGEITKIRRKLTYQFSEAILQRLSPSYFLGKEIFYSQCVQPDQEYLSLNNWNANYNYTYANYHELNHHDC
# In short: as §1
# ELF4 = ELF4 (Homo sapiens, UniProt Q99607 1-663); details: protein: recombinant; tags: N-terminal GST; dsDNA, one strand shown
# Sequence of ELF4 (Q99607 whole entry): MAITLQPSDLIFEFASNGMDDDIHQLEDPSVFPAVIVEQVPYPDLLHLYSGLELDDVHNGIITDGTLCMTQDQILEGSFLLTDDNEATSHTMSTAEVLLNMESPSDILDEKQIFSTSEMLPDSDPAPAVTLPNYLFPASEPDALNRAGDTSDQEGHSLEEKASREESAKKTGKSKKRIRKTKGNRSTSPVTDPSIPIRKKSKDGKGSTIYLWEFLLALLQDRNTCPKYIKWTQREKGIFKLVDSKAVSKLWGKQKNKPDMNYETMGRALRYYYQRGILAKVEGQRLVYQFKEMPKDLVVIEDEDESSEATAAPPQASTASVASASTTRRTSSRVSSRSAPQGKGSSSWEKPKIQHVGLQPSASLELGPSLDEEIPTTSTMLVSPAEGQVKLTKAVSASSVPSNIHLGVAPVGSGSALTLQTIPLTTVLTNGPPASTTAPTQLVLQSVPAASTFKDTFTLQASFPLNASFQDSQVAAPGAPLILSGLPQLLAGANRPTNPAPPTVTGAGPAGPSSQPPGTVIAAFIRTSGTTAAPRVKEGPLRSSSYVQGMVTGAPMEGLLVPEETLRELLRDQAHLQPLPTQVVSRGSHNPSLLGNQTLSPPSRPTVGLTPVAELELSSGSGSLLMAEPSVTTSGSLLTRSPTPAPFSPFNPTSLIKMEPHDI
# In short: as §1
# ETV2 = biological target: T9, ETV2 (Homo sapiens, UniProt O00321 1-342); details: protein: recombinant; tags: N-terminal GST; dsDNA, one strand shown
# T9 sequence: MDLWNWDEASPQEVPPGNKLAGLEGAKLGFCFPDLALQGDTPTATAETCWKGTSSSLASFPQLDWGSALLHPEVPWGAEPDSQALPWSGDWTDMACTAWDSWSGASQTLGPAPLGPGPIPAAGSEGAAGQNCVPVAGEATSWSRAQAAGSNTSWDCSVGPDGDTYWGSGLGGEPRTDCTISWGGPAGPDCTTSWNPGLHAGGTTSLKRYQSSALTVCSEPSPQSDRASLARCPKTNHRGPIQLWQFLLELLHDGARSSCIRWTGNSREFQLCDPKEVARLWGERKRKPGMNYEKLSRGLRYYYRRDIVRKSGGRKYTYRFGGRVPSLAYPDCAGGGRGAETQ
# In short: as §1
# ELF3 = biological target: T10, ELF3 (Homo sapiens, UniProt P78545 1-371); details: protein: recombinant; tags: N-terminal GST; dsDNA, one strand shown
# T10 sequence: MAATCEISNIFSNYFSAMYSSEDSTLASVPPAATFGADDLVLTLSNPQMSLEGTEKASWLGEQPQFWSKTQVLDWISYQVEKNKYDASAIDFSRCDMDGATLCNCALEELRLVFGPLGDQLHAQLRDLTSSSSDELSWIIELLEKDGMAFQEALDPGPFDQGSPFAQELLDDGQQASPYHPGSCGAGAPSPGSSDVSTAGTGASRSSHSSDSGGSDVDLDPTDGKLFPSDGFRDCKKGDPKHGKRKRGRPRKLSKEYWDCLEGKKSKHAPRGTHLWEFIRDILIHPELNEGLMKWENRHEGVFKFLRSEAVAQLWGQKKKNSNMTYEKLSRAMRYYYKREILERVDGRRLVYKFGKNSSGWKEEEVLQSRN
# In short: as §1
# ETV1 = ETV1 (Homo sapiens, UniProt P50549 1-477); details: protein: recombinant; tags: N-terminal GST; dsDNA, one strand shown
# Sequence of ETV1 (P50549 whole entry): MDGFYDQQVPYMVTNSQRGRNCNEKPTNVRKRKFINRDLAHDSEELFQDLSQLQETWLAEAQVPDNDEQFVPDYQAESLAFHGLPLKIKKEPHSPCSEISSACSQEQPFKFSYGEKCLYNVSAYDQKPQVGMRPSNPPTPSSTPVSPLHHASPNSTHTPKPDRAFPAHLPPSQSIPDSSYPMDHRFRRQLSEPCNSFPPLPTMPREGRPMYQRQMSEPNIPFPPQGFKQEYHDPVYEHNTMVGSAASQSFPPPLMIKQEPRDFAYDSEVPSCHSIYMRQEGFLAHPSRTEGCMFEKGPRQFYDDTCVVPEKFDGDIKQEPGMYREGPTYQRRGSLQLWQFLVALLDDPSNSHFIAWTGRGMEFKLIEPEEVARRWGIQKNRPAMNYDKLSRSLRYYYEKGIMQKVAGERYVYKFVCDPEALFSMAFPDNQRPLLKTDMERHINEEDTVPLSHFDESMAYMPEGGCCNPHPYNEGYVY
# In short: as §1
sequence,measurement,setting,value
GTTTTC,binding signal,FLI1,"1.19 fold enrichment (6-mer frequency, TF over GST control)"
same,binding signal,ELK1,"1.2 fold enrichment (6-mer frequency, TF over GST control)"
same,binding signal,GABPA,"1.23 fold enrichment (6-mer frequency, TF over GST control)"
same,binding signal,ERG,"1.24 fold enrichment (6-mer frequency, TF over GST control)"
same,binding signal,ELF1,"1.15 fold enrichment (6-mer frequency, TF over GST control)"
same,binding signal,EHF,"1.28 fold enrichment (6-mer frequency, TF over GST control)"
same,binding signal,SPI1,"1.17 fold enrichment (6-mer frequency, TF over GST control)"
same,binding signal,SPIB,"1.2 fold enrichment (6-mer frequency, TF over GST control)"
same,binding signal,ELK3,"1.23 fold enrichment (6-mer frequency, TF over GST control)"
same,binding signal,FEV,"1.21 fold enrichment (6-mer frequency, TF over GST control)"
same,binding signal,ETV5,"1.24 fold enrichment (6-mer frequency, TF over GST control)"
same,binding signal,HSF1,"1.13 fold enrichment (6-mer frequency, TF over GST control)"
same,binding signal,SPIC,"1.1 fold enrichment (6-mer frequency, TF over GST control)"
same,binding signal,ELF4,"1.2 fold enrichment (6-mer frequency, TF over GST control)"
same,binding signal,ETV2,"1.25 fold enrichment (6-mer frequency, TF over GST control)"
same,binding signal,ELF3,"1.32 fold enrichment (6-mer frequency, TF over GST control)"
same,binding signal,ETV1,"1.13 fold enrichment (6-mer frequency, TF over GST control)"
